Screens (PubChem)
Only some compounds are listed: those with a hit (about 8.2% of all), similar ones and a draw of the others.
MCF10A rereplic: induces DNA re-replication in MCF 10a normal breast cells | MCF 10A DNA re-replication, Hoechst nuclear intensity, 48 h | Potency, µM (highest dose often 46.1 µM), inactives show top-dose activity, positive = re-replication, most hits filed as activators | actives 2.9% (n = 350,000); also: % of control where 0% means no effect; nearly all actives have a fitted effect of over 50% in size
KB-3-1 cytotox: kills parental KB-3-1 adenocarcinoma cells. KB-3-1 viability, CellTiter-Glo ATP luminescence, 72 h. Potency, µM (top dose mostly 46.1 µM), usual class: cytotoxic. actives 1.4% (n = 400,000); also: % is scaled to controls: 0 for no effect and ±100 for the full control effect; nearly all actives have a fitted effect of over 60% in size
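KB-3-1 parental drug-naive adenocarcinoma cells in DMEM/10% FBS, incubated 72 h at 37 C with pin-transferred compounds across a concentration series. Viability by CellTiter-Glo luminescence; concentration-response curves fitted after normalization.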
SW480 rerep: induces DNA re-replication in SW480 colon adenocarcinoma cells | SW480 DNA re-replication, Hoechst DNA content imaging, 48 h | Potency, µM (titrated, usually from 46.1 µM), without a hit: top-dose re-replication activation, actives largely listed as activators | actives 1.8% (n = 340,000) | AID 624297; also: % of control where 0% means no effect; nearly all actives have a fitted effect of over 55% in size
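SW480 cells exposed to compounds for 48 hr at 37 C, 5% CO2, then Hoechst-stained 40 min. Nuclear DNA content imaged by fluorescence scanning (405 nm excitation, 500-530 nm emission); re-replication scored as increased high-intensity nuclei.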
KB-V1 cytotox: KB-V1 MDR subline cytotoxicity | Potency, µM (titrated, usually from 46.1 µM), hits mostly cytotoxic | AID 1347076 | actives 3.4% (n = 400,000) | KB-V1 MDR cells viability, CellTiter-Glo, 72 h; also: % is scaled to controls: 0 for no effect and ±100 for the full control effect; nearly all actives have a fitted effect of over 60% in size
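Cytotoxicity via CellTiter-Glo luminescence after 72 h compound exposure at 37 degrees C. Cells: drug-selected KB-V1 line, DMEM phenol-red free plus 10% FBS. Compounds tested at multiple concentrations; normalized data fitted to concentration-effect curves.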
ELG1 repair inh: inhibitors of ELG1-dependent DNA repair in HEK293T cells. HEK293T ELG1-luciferase reporter, luminescence, 16 h; DNA damage induced by 5-fluorouridine. Potency, µM (series often up to 46.1 µM), for the others: at the highest dose activity change, negative = inhibition, most hits filed as inhibitors. actives 2.3% (n = 330,000). AID 504467; also: % is scaled to controls: 0 for no effect and ±100 for the full control effect; nearly all actives have a fitted effect of over 55% in size
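Step one: seed 2,000 cells per well. Step two: pin-transfer compound or DMSO alongside 5-fluorouridine. Step three: incubate 16 hr, 37 °C, 5% CO2. Step four: add ONE-Glo, wait 30 min, read luminescence.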
An asterisk follows results filed as active; i = inactive; ? = inconclusive; · = no result given; [ ] = dose if it differs, or a comment. Calls follow the shape of the dose curve; as a rule, active = well fitted curve in the direction sought with a large enough effect; inconclusive = small, poorly fitted or top-dose-only effect, or another doubt; inactive = no such curve, though single readings can be large; an effect the other way counts as inactive or inconclusive. Potency is read from the fitted curve at half-maximal effect.

SMILES	MCF10A rereplic	KB-3-1 cytotox	SW480 rerep	KB-V1 cytotox	ELG1 repair inh
COc1ccc(CN(C(=O)c2ccco2)c2ccc(Br)cc2)cc1OC	8%	i	-6%	?	?
COc1ccc(/C=C/C(=O)c2ccccc2)cc1COc1ccccc1F	?	i	15µM*	?	-24%
CCn1c(SCC(=O)Nc2ccc(N3CCOCC3)cc2)nnc1C1CC1	-2%	i	6%	i	16%
O=C(C(=O)N(C1CCCCC1)C1CCCCC1)c1ccccc1	·	i	·	?	·
COc1ccc(CCN2C(=O)c3[nH]nc(-c4ccccc4O)c3C2c2cccc(O)c2)cc1OC (centres undefined)	15%	i	1%	i	18µM*
CCNC(=O)C1(C)CCCN1C(=O)c1c(F)cccc1F (centres undefined)	·	i	·	i	·
COc1ccc(NS(=O)(=O)c2ccc(O)c(C(=O)OCC(=O)NC(C)C3CC4CCC3C4)c2)cc1 (centres undefined)	5%	i	1%	i	-10%
CCN(CC)C(=O)c1ccc(-c2nnc(Nc3ccc(O)cc3)c3ccccc23)cc1	-3%	i	-2%	i	?
O=C1CN(C(=O)COc2ccc(Cl)cc2)C(c2ccccc2)c2cc(Br)ccc2N1 (centres undefined)	·	i	·	i	·
Cc1cccc(N2CCN(C(=O)CCn3c(=S)[nH]c4cc5c(cc4c3=O)OCO5)CC2C)c1 (centres undefined)	?	i	1%	10µM*	10µM*
CCCNC(=O)C1(C)CCCN(C(=O)c2ccc3ccccc3c2)C1 (centres undefined)	·	i	·	i	·
COc1ccc(OC(C)C(=O)NCc2nc(-c3cccc(C)c3)no2)cc1 (centres undefined)	·	i	·	i	·
COc1cc(C(=O)N/N=C/c2ccc3c(c2)c2ccccc2n3C)ccc1O	13µM*	?	?	?	-16%
CC(=O)N1CCN(c2cc(-c3ccccc3)nc3cc(-c4cccc(Cl)c4)nn23)CC1	·	?	·	i	·
Cc1cc(C)n(-c2ccc(C(=O)OCC(=O)Nc3ccc([N+](=O)[O-])cc3)cc2)n1	-5%	i	38%	i	-1%
C[N+](C)(C)CCN1CCc2ccccc21	·	i	·	?	·
Cc1ccc(Cn2c(=N)c(C(=O)NCC3CCCO3)cc3c(=O)n4ccccc4nc32)cc1 (centres undefined)	3.3µM*	i	18µM*	i	-5%
COC(=O)c1ccccc1COc1cccn2c(N(C)C(=O)CCC3CCCC3)c(C)nc12	·	i	·	i	·
Cc1cc(C)nc(N/N=C/C2=C(N3CCOCC3)C(=C\c3ccc(Cl)cc3)/CC2)n1	?	?	?	i	?
CCN(CC)c1ncnc2sc3c(c12)CCC3	-2%	i	-3%	i	15µM*
O=c1c(-c2nc3ccccc3s2)cccn1Cc1ccc(Cl)cc1	3.3µM*	i	?	i	?
CN1CCN(CCCNC(=O)c2ccc(/C=C3\Sc4ccccc4N(Cc4ccc(F)cc4)C3=O)cc2)CC1	18µM*	i	?	i	-15%
CCOc1ccc(-n2c(C)c(C(C)=O)c3cc(OC(C)=O)ccc32)cc1	11%	i	7%	i	6.5µM*
O=S(=O)(Nc1ccc2c(c1)nc1n2CCN(Cc2ccccc2)C1)c1ccccc1	26%	?	7%	2.6µM*	-17%
Cc1[nH]n2c(=O)cc(C(C)C)nc2c1-c1ccccc1	?	?	5%	?	?
SMILES	MCF10A rereplic	KB-3-1 cytotox	SW480 rerep	KB-V1 cytotox	ELG1 repair inh
O=C(NCCCN1CCCC1=O)c1cc(S(=O)(=O)N2CCOCC2)c(Cl)cc1Cl	-1%	i	4.6µM*	i	15%
C=CCC[C@H](CCCCC)OC(=O)/C=C/[C@@H](O)[C@H](O)C[C@H](O)CC=C	·	i	·	i	·
O=C(c1ccc2ncsc2c1)N1CCN(c2cccc(C(F)(F)F)c2)CC1	13µM*	?	?	?	-8%
COc1ccccc1CNC(=O)c1cc(C2CC2)nc2c1cnn2C(C)C	?	i	9%	2.9µM*	-19%
O=S(=O)(c1ccc(Cl)cc1)c1nnn2c1nc(N1CCCCC1)c1sccc12	·	i	·	i	·
CCOC(=O)c1c(-c2ccccc2)csc1NC(=O)CCN1CCOCC1	?	i	·	?	23µM*
COc1ccc(-c2cn[nH]c2-c2ccc(OCc3ccccc3F)cc2O)cc1OC	?	?	?	18µM*	?
CCOC(=O)c1sc(Nc2nc(C)cc(C)n2)nc1C	?	?	?	9.2µM*	?
C=CCOC(=O)C1=C(C)NC(SCC(=O)Nc2nccs2)=C(C#N)C1c1ccc(Cl)cc1 (centres undefined)	1µM*	?	1.6µM*	i	?
O=C(CCN1C(=O)c2ccccc2C1=O)c1ccccc1	·	i	·	i	·
COc1cc(OC)c(/C=C/c2nc3ccccc3o2)c(OC)c1	·	?	·	i	·
CCOC(=O)N1CCC(N2Cc3cccc(C(=O)Nc4ccccc4OC)c3C2=O)CC1	-1%	i	-7%	i	-10%
O=C(N/N=C/c1ccccc1Cl)c1ccncc1	?	i	4%	i	4%
COc1ccc(C(CC(=O)c2ccc(C)cc2)Nc2ccc([N+](=O)[O-])cc2)cc1 (centres undefined)	?	?	16%	?	-6%
Cc1cccc(C)c1N1CCN(C(=O)Nc2ccc3c(c2)OCCO3)CC1	7%	i	9%	4.6µM*	?
COc1cccc(CC2(CO)CCCN(Cc3ccc(OC)c(C)c3OC)C2)c1 (centres undefined)	?	?	3%	i	-24%
Cc1c(OCC(=O)NC2CC(C)(C)NC(C)(C)C2)ccc2c1oc(=O)c1ccccc12	2%	i	13µM*	i	18%
